Data reported in PubChem BioAssay (NCI).
This is part of a sample that, as a whole, favours compounds with a hit. Of some 79,000 tested, about 15% had one in any assay. The source made the active and inactive calls. No stated cut-off is given here; in the data, active means growth inhibition above about 70%; inactive means the rest.

Assays:
[1] = NCI Yeast Anticancer Drug Screen. Data for the wt1 strain (AID 149);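 further: 0% = growth of vehicle-treated wt1 cultures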; details: S. cerevisiae wt1 strain (SPY 50644) growth inhibition, active compounds read high
Summary of the method: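 The wt1 strain was treated with compounds, and growth was compared with vehicle-treated cultures to give inhibition.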

[2] = NCI Yeast Anticancer Drug Screen. Data for the rad50EPP+ strain (AID 151);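 further: 0% = growth of vehicle-treated control cultures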; details: S. cerevisiae rad50 mutant strain, active compounds read high
Summary of the method: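 rad50EPP+ yeast treated with test compounds. Readout: growth vs vehicle control.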

[3] = NCI Yeast Anticancer Drug Screen. Data for the mgt1 strain (AID 153); details: S. cerevisiae mgt1 mutant growth inhibition, active compounds read high
Summary of the method: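 Growth inhibition relative to vehicle controls was scored for the mgt1 yeast strain after compound exposure.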

[4] = NCI Yeast Anticancer Drug Screen. Data for the rad50 strain (AID 155);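 further: 0% = growth of vehicle-only cultures of the same strain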; details: S. cerevisiae rad50 strain growth inhibition, active compounds read high
Summary of the method: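 Cells are treated with compound, grown, and their growth is then scored against vehicle-only cultures of the same repair-deficient yeast strain.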

[5] = NCI Yeast Anticancer Drug Screen. Data for the mec2-1 strain (AID 157); details: S. cerevisiae mec2-1 strain, active compounds read high
Summary of the method: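 Growth inhibition is read against vehicle-treated controls after compound exposure of the mec2-1 yeast strain, which is defective in DNA damage repair or cell cycle control.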

[6] = NCI Yeast Anticancer Drug Screen. Data for the rad14 strain (AID 159);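 further: 0% = growth of vehicle-treated control cultures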; details: S. cerevisiae rad14 strain growth inhibition, active compounds read high
Summary of the method: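 Readout: yeast growth inhibition, referenced to vehicle-only cultures. Strain bears a defined alteration in DNA damage repair.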

[7] = NCI Yeast Anticancer Drug Screen. Data for the sgs1 mgt1 strain (AID 161);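 further: 0% = growth of cultures given vehicle only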; details: S. cerevisiae sgs1 mgt1 strain, active compounds read high
Summary of the method: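 Growth of a repair-deficient yeast mutant was monitored after compound treatment and expressed as inhibition relative to vehicle-treated cultures.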

[8] = NCI Yeast Anticancer Drug Screen. Data for the CLN2oe strain (AID 163);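 further: 0% = growth of vehicle-only control cultures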; details: S. cerevisiae CLN2oe strain, active compounds read high
Summary of the method: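 Compound-treated yeast; growth vs vehicle ctrl = % inhibition. Genetically altered strain (cell-cycle control).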

[9] = NCI Yeast Anticancer Drug Screen. Data for the cln2 rad14 strain (AID 165);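 further: 0% = growth equal to vehicle treated cultures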; details: S. cerevisiae cln2 rad14 strain, active compounds read high
Summary of the method: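 Growth inhibition, relative to vehicle-treated controls, is the read-out. The test organism is a yeast strain with defined genetic alterations, cln2 rad14.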

[10] = NCI Yeast Anticancer Drug Screen. Data for the bub3 strain (AID 167); details: S. cerevisiae bub3 mutant strain, active compounds read high
Summary of the method: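 Part of a panel of yeast mutants defective in DNA damage repair or cell cycle regulation. Each strain is grown with compound, and inhibition is calculated relative to solvent-treated cultures.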

[11] = NCI Yeast Anticancer Drug Screen. Data for the wt2 strain (AID 169);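 further: 0% = growth of vehicle-treated yeast cultures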; details: S. cerevisiae wt2 strain growth inhibition, active compounds read high
Summary of the method: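 Compound exposure of yeast; growth compared with vehicle controls; inhibition reported.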

[12] = NCI Yeast Anticancer Drug Screen. Data for the sgs1 strain (AID 173);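 further: 0% = growth of vehicle-only control cultures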; details: S. cerevisiae sgs1 mutant, active compounds read high
Summary of the method: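 Compounds applied to genetically altered yeast; growth compared with vehicle-treated cultures to give % inhibition.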

[13] = NCI Yeast Anticancer Drug Screen. Data for the mlh1 rad18 strain (AID 175); details: S. cerevisiae mlh1 rad18 strain growth inhibition, active compounds read high
Summary of the method: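 Cells of a genetically altered yeast strain, deficient in DNA damage repair, were treated with compound. Their growth was then compared with that of vehicle-treated cultures to give inhibition.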

[14] = NCI Yeast Anticancer Drug Screen. Data for the rad18 strain (AID 177); details: S. cerevisiae rad18 mutant growth inhibition, active compounds read high
Summary of the method: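 Compounds are applied to a repair-deficient yeast strain, and growth is compared with that of vehicle-treated cultures to give percent inhibition.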

[15] = NCI Yeast Anticancer Drug Screen. Data for the rad52 strain (AID 147);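 further: 0% = growth of vehicle-treated control cultures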; details: S. cerevisiae rad52 mutant growth inhibition, active compounds read high
Summary of the method: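 DNA repair-defective yeast; compound exposure; growth scored against vehicle controls.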

[16] = NCI Yeast Anticancer Drug Screen. Data for the mlh1 strain (AID 171);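 further: 0% = growth of vehicle-treated control cultures of the same strain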; details: S. cerevisiae mlh1 strain growth inhibition, active compounds read high
Summary of the method: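 Compounds are applied to a genetically altered yeast strain, and its growth is compared with that of vehicle-treated cultures to give percent inhibition.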

[17] = at 5.0 µM (retest, dose inferred, filed as 0.5)
[18] = at 50.0 µM (retest, dose inferred, filed as 5.0)

Measured: growth inhibition

C/C(=N\N=C(N)N)C(CN1CCOCC1)C(c1ccccc1)c1c(O)c2ccccc2oc1=O (stereo unspecified)
inactive: [1]; at 1.2 µM 2% | [1]; at 3.7 µM -2% | [1]; at 11.0 µM -3% | [1]; at 33.0 µM 3% | [1]; at 100.0 µM 42% | [2]; at 1.2 µM -6% | [2]; at 3.7 µM -3% | [2]; at 11.0 µM -6% | [2]; at 33.0 µM -3% | [2]; at 100.0 µM 10% | [3]; at 1.2 µM 1% | [3]; at 3.7 µM -2% | [3]; at 11.0 µM 0% | [3]; at 33.0 µM 37% | [3]; at 100.0 µM 48% | [4]; at 1.2 µM 3% | [4]; at 3.7 µM 5% | [4]; at 11.0 µM -15% | [4]; at 33.0 µM 21% | [5]; at 1.2 µM 1% | [5]; at 3.7 µM 1% | [5]; [17] 59% | [5]; at 11.0 µM -3% | [5]; at 33.0 µM 8% | [5]; [18] 59% | [5]; at 100.0 µM 51% | [6]; at 1.2 µM 4% | [6]; at 3.7 µM 1% | [6]; at 11.0 µM -2% | [6]; at 33.0 µM 6% | [8]; at 1.2 µM 0% | [8]; at 3.7 µM 7% | [8]; at 11.0 µM 2% | [8]; at 33.0 µM 18% | [8]; at 100.0 µM 48% | [9]; [17] 7% | [9]; [18] 7% | [10]; at 1.2 µM 5% | [10]; at 3.7 µM 4% | [10]; [17] 31% | [10]; at 11.0 µM 18% | [10]; at 33.0 µM 47% | [10]; [18] 31% | [10]; at 100.0 µM 43% | [11]; at 1.2 µM -1% | [11]; at 3.7 µM 0% | [11]; at 11.0 µM 0% | [11]; at 33.0 µM 35% | [12]; at 1.2 µM -1% | [12]; at 3.7 µM -3% | [12]; at 11.0 µM 0% | [12]; at 33.0 µM 42% | [13]; [17] 57% | [13]; [18] 57% | [13]; at 50.0 µM 49.2% | [14]; at 1.2 µM -3% | [14]; at 3.7 µM -9% | [14]; at 11.0 µM -12% | [14]; at 33.0 µM 13%
active: [4]; [17] 78% | [4]; [18] 78% | [4]; at 50.0 µM 86.5% | [4]; at 100.0 µM 94% | [5]; at 50.0 µM 80.7% | [6]; at 100.0 µM 93% | [7]; [17] 88% | [7]; [18] 88% | [7]; at 50.0 µM 86% | [9]; at 50.0 µM 85.5% | [10]; at 50.0 µM 77.8% | [11]; at 100.0 µM 95% | [12]; at 100.0 µM 97% | [14]; at 100.0 µM 93%

C/C(CCl)=N/NC1=NC(c2ccccc2Cl)P(=O)(NCCCNP2(=O)SC(N/N=C(/C)CCl)=NC2c2ccccc2Cl)S1 (stereo unspecified)
active: [4]; at 50.0 µM 96% | [5]; at 50.0 µM 96.3% | [7]; at 50.0 µM 93.2% | [9]; at 50.0 µM 92.3% | [13]; at 50.0 µM 95.9%
inactive: [15]; at 1.2 µM -2% | [15]; at 3.7 µM -2% | [15]; at 11.0 µM -2% | [15]; at 33.0 µM 5% | [15]; at 100.0 µM 8% | [1]; at 1.2 µM 3% | [1]; at 3.7 µM -4% | [1]; at 11.0 µM -5% | [1]; at 33.0 µM -3% | [1]; at 100.0 µM -1% | [4]; at 1.2 µM 4% | [4]; at 3.7 µM 4% | [4]; [17] -21% | [4]; at 11.0 µM 23% | [4]; at 33.0 µM 38% | [4]; [18] 8% | [4]; at 100.0 µM 34% | [5]; at 1.2 µM -4% | [5]; at 3.7 µM -4% | [5]; [17] -12% | [5]; at 11.0 µM -6% | [5]; at 33.0 µM -5% | [5]; [18] 2% | [5]; at 100.0 µM -1% | [6]; at 1.2 µM 0% | [6]; at 3.7 µM -1% | [6]; at 11.0 µM -4% | [6]; at 33.0 µM 2% | [6]; at 100.0 µM 5% | [7]; [17] -2% | [7]; [18] 51% | [8]; at 1.2 µM -13% | [8]; at 3.7 µM -4% | [8]; at 11.0 µM -1% | [8]; at 33.0 µM -16% | [8]; at 100.0 µM -22% | [9]; [17] -18% | [9]; [18] -4% | [11]; at 1.2 µM 0% | [11]; at 3.7 µM -2% | [11]; at 11.0 µM -2% | [11]; at 33.0 µM 17% | [11]; at 100.0 µM 13% | [16]; at 1.2 µM -2% | [16]; at 3.7 µM 3% | [16]; at 11.0 µM 4% | [16]; at 33.0 µM 22% | [16]; at 100.0 µM 16% | [12]; at 1.2 µM 0% | [12]; at 3.7 µM -2% | [12]; at 11.0 µM 0% | [12]; at 33.0 µM 19% | [12]; at 100.0 µM 16% | [13]; [17] -5% | [13]; [18] 18% | [14]; at 1.2 µM 1% | [14]; at 3.7 µM 10% | [14]; at 11.0 µM 9% | [14]; at 33.0 µM 27% | [14]; at 100.0 µM 23%

O=[N+]([O-])c1ccc(-n2nc3ccc4c(no[n+]4[O-])c3[n+]2[O-])c([N+](=O)[O-])c1
active: [4]; [18] 98% | [5]; [18] 98% | [7]; [18] 97% | [7]; at 50.0 µM 70.5% | [9]; [18] 97% | [10]; [18] 96% | [13]; [18] 97%
inactive: [1]; at 1.2 µM -2% | [1]; at 3.7 µM -2% | [1]; at 11.0 µM -2% | [1]; at 33.0 µM 0% | [1]; at 100.0 µM 3% | [2]; at 1.2 µM 3% | [2]; at 3.7 µM 8% | [2]; at 11.0 µM 13% | [2]; at 33.0 µM 26% | [2]; at 100.0 µM 24% | [3]; at 1.2 µM -4% | [3]; at 3.7 µM -3% | [3]; at 11.0 µM 5% | [3]; at 33.0 µM -3% | [3]; at 100.0 µM -2% | [4]; at 1.2 µM -1% | [4]; at 3.7 µM 1% | [4]; [17] 20% | [4]; at 11.0 µM -5% | [4]; at 33.0 µM 6% | [4]; at 50.0 µM 30.4% | [4]; at 100.0 µM 4% | [5]; at 1.2 µM 3% | [5]; at 3.7 µM 0% | [5]; [17] 23% | [5]; at 11.0 µM 2% | [5]; at 33.0 µM 3% | [5]; at 50.0 µM 9.9% | [5]; at 100.0 µM 2% | [6]; at 1.2 µM -3% | [6]; at 3.7 µM -1% | [6]; at 11.0 µM 7% | [6]; at 33.0 µM 8% | [6]; at 100.0 µM 8% | [7]; [17] 16% | [8]; at 1.2 µM -1% | [8]; at 3.7 µM -5% | [8]; at 11.0 µM -6% | [8]; at 33.0 µM -2% | [8]; at 100.0 µM 2% | [9]; [17] 44% | [9]; at 50.0 µM 9.9% | [10]; at 1.2 µM -3% | [10]; at 3.7 µM 1% | [10]; [17] -14% | [10]; at 11.0 µM 10% | [10]; at 33.0 µM 8% | [10]; at 50.0 µM 66.7% | [10]; at 100.0 µM 9% | [11]; at 1.2 µM -8% | [11]; at 3.7 µM -3% | [11]; at 11.0 µM -2% | [11]; at 33.0 µM 2% | [11]; at 100.0 µM 3% | [16]; at 1.2 µM 0% | [16]; at 3.7 µM -4% | [16]; at 11.0 µM -3% | [16]; at 33.0 µM 1% | [16]; at 100.0 µM -5% | [12]; at 1.2 µM -1% | [12]; at 3.7 µM 1% | [12]; at 11.0 µM 3% | [12]; at 33.0 µM 4% | [12]; at 100.0 µM 6% | [13]; [17] 28% | [13]; at 50.0 µM -13.2% | [14]; at 1.2 µM -1% | [14]; at 3.7 µM 4% | [14]; at 11.0 µM 7% | [14]; at 33.0 µM 1% | [14]; at 100.0 µM 19%
